# Experimental data taken from PMC5540273 (PLoS ONE, 2017).
# System: CDC2L2
# Details: concentration: 1 μM,replicates: in singlicate; n = 1
# 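Also: KINOMEscan kinase panel screen.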
row,SMILES,%Inh
1,O=C(Nc1cccc(C(F)(F)F)c1)c1cccc(Oc2ccc3nccn3n2)c1,3%
2,O=c1[nH]cc(-c2ccc(O)cc2)c2sc(-c3ccncc3)cc12 [GSK1033723],12%
3,Cc1nnc(-c2ccc3occ(-c4ccc(S(C)=O)cc4)c3n2)o1 (stereo not shown),0%
4,Cl.Cl.NC[C@H](CC1CCCCC1)NC(=O)c1ccc(-c2ccnc3[nH]ccc23)s1 [GSK1581428],0%
5,CCNCC(Cc1ccccc1)NC(=O)c1cc(Br)c(-c2ccnc3[nH]ccc23)s1.Cl.Cl (stereo not shown) [GSK1383280],22%
6,COc1cc2nccc(Nc3ccc(Oc4ccccc4)cc3)c2cc1OC.Cl [GI261656],28%
7,O=C(NCC1CC1)c1ccc(-c2cc(C(=O)NC3CC3)ccc2F)cc1 [GW810445],0%
8,NC(=O)Nc1sc(-c2ccc(F)cc2)cc1C(N)=O [GW789449],0%
9,C[C@@H](Oc1cc(-n2cnc3cc(-c4ccncc4)ccc32)sc1C(N)=O)c1ccccc1Cl [GSK479719],0%
10,OCCn1cc(-c2cnc3nnn(Cc4ccc5ncccc5c4)c3n2)cn1,0%
11,Cn1ccc2ncnc(Oc3ccc(NC(=O)Nc4cncc(C(F)(F)F)c4)c(Cl)c3)c21,0%
12,COC(=O)c1cccc(NC(=O)NC2CCN(c3ccnc(NCc4ccc(F)cc4)n3)CC2)c1 [GSK1379860],0%
13,Cc1n[nH]c2cc(Nc3ccnc(Nc4cccc(CN5CCOCC5)c4)n3)ccc12 [GW682569],24%
14,FC(F)(F)c1cc(Br)cc(Nc2nccc(-c3cnn4ncccc34)n2)c1 [GW810578],7%
15,Cn1ccc2ncnc(Oc3ccc(NC(=O)Nc4cccc(C(F)(F)F)c4)c(F)c3)c21,0%
16,COc1cc2ncn(-c3cc(OCC4CCCCC4)c(C(N)=O)s3)c2cc1OC [GSK204559],6%
17,CN1CCN(CCNc2nc3cc(Oc4ccc(NC(=O)Nc5cc(C(F)(F)F)ccc5F)cc4)ccc3[nH]2)CC1.Cl.Cl [GW768504],7%
18,CS(=O)c1ccc(-c2coc3ccc(-c4n[nH]c(=O)o4)cc23)cc1 (stereo not shown),0%
19,CN(c1cccc(CNc2nc(Nc3ccc4c(c3)CC(=O)N4)ncc2C(F)(F)F)c1)S(C)(=O)=O,7%

row,SMILES,%Inh
1,C[C@@H](Oc1cc(-n2cnc3ccc(-c4ccncc4)cc32)sc1C(N)=O)c1ccccc1Cl [GSK483724],7%
2,c1ccc(Oc2ccc(Nc3ccnc4ccc(-c5ccccn5)cc34)cc2)cc1 [GW407034],0%
3,COc1cc(Nc2nccc(N3CCC(NC(=O)c4cccc(C#N)c4)C3)n2)cc(OC)c1OC (stereo not shown) [GSK1379751],36%
4,COC(=O)Nc1nc2cc(Oc3ccc(NC(=O)Nc4cc(C(F)(F)F)ccc4Cl)cc3)ccc2[nH]1.Cl [GW697465],12%
5,COc1cccc(OC)c1C(=O)Nc1cccc(-c2nn3ccccc3c2-c2ccnc(Nc3cccc(F)c3)n2)c1 [GSK361065],0%
6,C[C@@H](Oc1cc(-n2cnc3cc(-c4cnn(C)c4)ccc32)sc1C(N)=O)c1ccccc1Cl [GSK580432],0%
7,O=C(Nc1ccc(Oc2ccc3nc(NC(=O)C4CC4)cn3n2)c(F)c1)c1cccn(-c2ccccc2)c1=O,6%
8,Cn1cc(-c2cccc3c(N)c(C(N)=O)nnc23)cn1,7%
9,Cc1ccc2c(-c3ccnc(Nc4ccc(C(F)(F)F)cc4)n3)cnn2n1 [GW819776],0%
10,Cl.Nc1n[nH]c2cc(-c3ccccn3)ccc12 [GSK2189892],23%
11,C[C@@H]1CNc2c(sc3ccc4nc(-c5ccc(O)cc5)ccc4c23)C(=O)N1,6%
12,CC(=O)Nc1nc2cnc(Nc3cc(NC(=O)c4cccc(CC(C)(C)C#N)c4)ccc3C)nc2s1,16%
13,CC(C)S(=O)(=O)N1CCN(Cc2ccc3c(c2)nc(NC(=O)c2ccsc2)n3C[C@H](O)c2ccccc2)CC1 [GW635815],4%
14,Cn1ccc2ncnc(Oc3ccc(NC(=O)Nc4ccnc(C(F)(F)F)c4)c(Cl)c3)c21,0%
15,O=C1NCCc2[nH]c(-c3ccncc3)cc21,0%
16,Cc1ccc(C(=O)Nc2ccc(Oc3ccc4nc(NC(=O)C5CC5)cn4c3)c(F)c2)c(=O)n1-c1ccccc1,7%
17,Cc1ccc(Nc2ccnc(Nc3ccc4c(c3)CS(=O)(=O)C4)n2)cc1O.Cl [GW579362],46%
18,CN(c1ccccc1CNc1nc(Nc2ccc3c(c2)CC(=O)N3)ncc1C(F)(F)F)S(C)(=O)=O,0%

# System: T1, CDC2L5
# T1 construct: gene CDK13
# Details: concentration: 1 μM,replicates: in singlicate; n = 1
row,SMILES,%Inh
1,O=C(Nc1cccc(C(F)(F)F)c1)c1cccc(Oc2ccc3nccn3n2)c1,0%
2,O=c1[nH]cc(-c2ccc(O)cc2)c2sc(-c3ccncc3)cc12 [GSK1033723],0%
3,Cc1nnc(-c2ccc3occ(-c4ccc(S(C)=O)cc4)c3n2)o1 (stereo not shown),0%
4,Cl.Cl.NC[C@H](CC1CCCCC1)NC(=O)c1ccc(-c2ccnc3[nH]ccc23)s1 [GSK1581428],0%
5,CCNCC(Cc1ccccc1)NC(=O)c1cc(Br)c(-c2ccnc3[nH]ccc23)s1.Cl.Cl (stereo not shown) [GSK1383280],0%
6,COc1cc2nccc(Nc3ccc(Oc4ccccc4)cc3)c2cc1OC.Cl [GI261656],0%
7,O=C(NCC1CC1)c1ccc(-c2cc(C(=O)NC3CC3)ccc2F)cc1 [GW810445],7%
8,NC(=O)Nc1sc(-c2ccc(F)cc2)cc1C(N)=O [GW789449],14%
9,C[C@@H](Oc1cc(-n2cnc3cc(-c4ccncc4)ccc32)sc1C(N)=O)c1ccccc1Cl [GSK479719],0%
10,OCCn1cc(-c2cnc3nnn(Cc4ccc5ncccc5c4)c3n2)cn1,0%
11,Cn1ccc2ncnc(Oc3ccc(NC(=O)Nc4cncc(C(F)(F)F)c4)c(Cl)c3)c21,51%
12,COC(=O)c1cccc(NC(=O)NC2CCN(c3ccnc(NCc4ccc(F)cc4)n3)CC2)c1 [GSK1379860],0%
13,Cc1n[nH]c2cc(Nc3ccnc(Nc4cccc(CN5CCOCC5)c4)n3)ccc12 [GW682569],0%
14,FC(F)(F)c1cc(Br)cc(Nc2nccc(-c3cnn4ncccc34)n2)c1 [GW810578],0%
15,Cn1ccc2ncnc(Oc3ccc(NC(=O)Nc4cccc(C(F)(F)F)c4)c(F)c3)c21,33%
16,COc1cc2ncn(-c3cc(OCC4CCCCC4)c(C(N)=O)s3)c2cc1OC [GSK204559],0%
17,CN1CCN(CCNc2nc3cc(Oc4ccc(NC(=O)Nc5cc(C(F)(F)F)ccc5F)cc4)ccc3[nH]2)CC1.Cl.Cl [GW768504],0%
18,CS(=O)c1ccc(-c2coc3ccc(-c4n[nH]c(=O)o4)cc23)cc1 (stereo not shown),36%

row,SMILES,%Inh
1,CN(c1cccc(CNc2nc(Nc3ccc4c(c3)CC(=O)N4)ncc2C(F)(F)F)c1)S(C)(=O)=O,0%
2,C[C@@H](Oc1cc(-n2cnc3ccc(-c4ccncc4)cc32)sc1C(N)=O)c1ccccc1Cl [GSK483724],0%
3,c1ccc(Oc2ccc(Nc3ccnc4ccc(-c5ccccn5)cc34)cc2)cc1 [GW407034],0%
4,COc1cc(Nc2nccc(N3CCC(NC(=O)c4cccc(C#N)c4)C3)n2)cc(OC)c1OC (stereo not shown) [GSK1379751],0%
5,COC(=O)Nc1nc2cc(Oc3ccc(NC(=O)Nc4cc(C(F)(F)F)ccc4Cl)cc3)ccc2[nH]1.Cl [GW697465],6%
6,C[C@@H](Oc1cc(-n2cnc3cc(-c4cnn(C)c4)ccc32)sc1C(N)=O)c1ccccc1Cl [GSK580432],0%
7,O=C(Nc1ccc(Oc2ccc3nc(NC(=O)C4CC4)cn3n2)c(F)c1)c1cccn(-c2ccccc2)c1=O,0%
8,Cn1cc(-c2cccc3c(N)c(C(N)=O)nnc23)cn1,10%
9,Cc1ccc2c(-c3ccnc(Nc4ccc(C(F)(F)F)cc4)n3)cnn2n1 [GW819776],0%
10,Cl.Nc1n[nH]c2cc(-c3ccccn3)ccc12 [GSK2189892],0%
11,C[C@@H]1CNc2c(sc3ccc4nc(-c5ccc(O)cc5)ccc4c23)C(=O)N1,0%
12,CC(=O)Nc1nc2cnc(Nc3cc(NC(=O)c4cccc(CC(C)(C)C#N)c4)ccc3C)nc2s1,66%
13,CC(C)S(=O)(=O)N1CCN(Cc2ccc3c(c2)nc(NC(=O)c2ccsc2)n3C[C@H](O)c2ccccc2)CC1 [GW635815],0%
14,Cn1ccc2ncnc(Oc3ccc(NC(=O)Nc4ccnc(C(F)(F)F)c4)c(Cl)c3)c21,20%
15,O=C1NCCc2[nH]c(-c3ccncc3)cc21,38%
16,Cc1ccc(C(=O)Nc2ccc(Oc3ccc4nc(NC(=O)C5CC5)cn4c3)c(F)c2)c(=O)n1-c1ccccc1,0%
17,Cc1ccc(Nc2ccnc(Nc3ccc4c(c3)CS(=O)(=O)C4)n2)cc1O.Cl [GW579362],0%
18,CN(c1ccccc1CNc1nc(Nc2ccc3c(c2)CC(=O)N3)ncc1C(F)(F)F)S(C)(=O)=O,0%
